Columns and labels:
Experiment in all cases: DAPPL (digital affinity profiling via proximity ligation, sequencing); 10 mM Tris-HCl pH 7.5, 50 mM NaCl, 1 mM DTT, 4% glycerol, room temperature, 30 min; GST-TFs on glutathione beads, 16-mer random dsDNA library, 0.1% formaldehyde crosslink after washing; high values mean tight binding
Conditions in all cases: protein: recombinant; tags: N-terminal GST; dsDNA, one strand shown
[1] = biological target: T1, FLI1 (Homo sapiens, UniProt Q01543 1-452)
T1 sequence: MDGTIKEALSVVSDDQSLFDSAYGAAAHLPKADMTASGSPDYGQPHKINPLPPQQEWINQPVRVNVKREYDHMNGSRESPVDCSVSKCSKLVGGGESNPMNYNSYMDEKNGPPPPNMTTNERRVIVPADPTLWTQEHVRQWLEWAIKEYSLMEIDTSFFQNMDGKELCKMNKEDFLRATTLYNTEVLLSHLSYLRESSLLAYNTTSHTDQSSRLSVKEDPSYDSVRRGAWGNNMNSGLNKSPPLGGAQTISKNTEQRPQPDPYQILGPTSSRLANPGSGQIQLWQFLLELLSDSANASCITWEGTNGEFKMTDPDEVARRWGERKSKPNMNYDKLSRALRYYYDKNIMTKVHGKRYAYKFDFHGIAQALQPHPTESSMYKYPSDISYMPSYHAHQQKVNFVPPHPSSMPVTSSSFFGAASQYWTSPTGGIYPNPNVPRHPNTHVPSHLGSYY
Summary of the method: (§1)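 After expression in yeast as GST fusions, human transcription factors were bound to glutathione beads, DNA-barcoded and mixed with a tag-only sample. The pools were incubated with 200 nmole of a 16-mer random double-stranded DNA library in Tris/NaCl/DTT/glycerol buffer (30 min, room temperature), washed and crosslinked with 0.1% formaldehyde. Proximity ligation with BsaI/T4 ligase ran for 1 h at 37 °C, before PCR amplification and sequencing on an Illumina NextSeq500. Binding signal is a hexamer's read frequency for a factor divided by its frequency for the tag-only sample.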

[2] = biological target: T2, ELK1 (Homo sapiens, UniProt P19419 1-428)
T2 sequence: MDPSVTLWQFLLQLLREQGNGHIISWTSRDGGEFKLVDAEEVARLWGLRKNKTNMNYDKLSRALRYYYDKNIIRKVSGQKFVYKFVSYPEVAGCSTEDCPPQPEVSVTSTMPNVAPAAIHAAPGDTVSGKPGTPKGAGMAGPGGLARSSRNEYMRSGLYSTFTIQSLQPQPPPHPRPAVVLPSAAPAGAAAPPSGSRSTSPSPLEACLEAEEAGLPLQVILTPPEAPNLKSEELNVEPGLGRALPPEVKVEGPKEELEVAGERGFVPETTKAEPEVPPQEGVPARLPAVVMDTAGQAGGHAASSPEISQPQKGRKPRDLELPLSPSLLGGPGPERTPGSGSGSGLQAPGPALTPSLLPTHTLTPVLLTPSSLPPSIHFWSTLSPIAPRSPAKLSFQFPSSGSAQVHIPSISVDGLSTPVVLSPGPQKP
Summary of the method: as §1

[3] = biological target: T3, GABPA (Homo sapiens, UniProt Q06546 1-454)
T3 sequence: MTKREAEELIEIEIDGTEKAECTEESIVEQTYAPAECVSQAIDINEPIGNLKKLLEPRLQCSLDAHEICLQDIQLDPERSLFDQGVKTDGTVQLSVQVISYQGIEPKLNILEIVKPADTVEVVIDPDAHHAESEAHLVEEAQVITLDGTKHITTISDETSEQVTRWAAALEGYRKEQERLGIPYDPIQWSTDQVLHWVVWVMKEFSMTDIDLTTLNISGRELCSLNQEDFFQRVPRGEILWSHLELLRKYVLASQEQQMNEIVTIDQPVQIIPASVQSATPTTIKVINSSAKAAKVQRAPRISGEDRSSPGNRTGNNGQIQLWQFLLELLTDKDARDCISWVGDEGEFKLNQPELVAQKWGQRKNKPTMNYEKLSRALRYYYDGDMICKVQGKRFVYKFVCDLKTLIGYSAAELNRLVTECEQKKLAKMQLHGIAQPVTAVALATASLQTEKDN
Summary of the method: as §1

[4] = biological target: T4, ERG (Homo sapiens, UniProt P11308 1-479)
T4 sequence: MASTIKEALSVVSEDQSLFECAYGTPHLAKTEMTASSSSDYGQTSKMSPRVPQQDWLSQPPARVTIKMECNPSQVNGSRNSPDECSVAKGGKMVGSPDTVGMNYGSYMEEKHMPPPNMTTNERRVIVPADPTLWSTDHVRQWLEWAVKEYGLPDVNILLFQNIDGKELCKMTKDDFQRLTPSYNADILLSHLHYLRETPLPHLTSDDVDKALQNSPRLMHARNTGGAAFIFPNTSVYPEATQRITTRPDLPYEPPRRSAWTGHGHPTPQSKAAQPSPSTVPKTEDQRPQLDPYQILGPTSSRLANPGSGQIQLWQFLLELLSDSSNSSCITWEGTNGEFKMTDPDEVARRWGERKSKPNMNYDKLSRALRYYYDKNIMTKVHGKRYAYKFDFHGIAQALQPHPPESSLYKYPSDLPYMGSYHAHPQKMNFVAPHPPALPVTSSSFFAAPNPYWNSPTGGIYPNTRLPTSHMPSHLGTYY
Summary of the method: as §1

[5] = biological target: ELF1 (Homo sapiens, UniProt P32519 1-619)
Chain of ELF1 (P32519 whole entry): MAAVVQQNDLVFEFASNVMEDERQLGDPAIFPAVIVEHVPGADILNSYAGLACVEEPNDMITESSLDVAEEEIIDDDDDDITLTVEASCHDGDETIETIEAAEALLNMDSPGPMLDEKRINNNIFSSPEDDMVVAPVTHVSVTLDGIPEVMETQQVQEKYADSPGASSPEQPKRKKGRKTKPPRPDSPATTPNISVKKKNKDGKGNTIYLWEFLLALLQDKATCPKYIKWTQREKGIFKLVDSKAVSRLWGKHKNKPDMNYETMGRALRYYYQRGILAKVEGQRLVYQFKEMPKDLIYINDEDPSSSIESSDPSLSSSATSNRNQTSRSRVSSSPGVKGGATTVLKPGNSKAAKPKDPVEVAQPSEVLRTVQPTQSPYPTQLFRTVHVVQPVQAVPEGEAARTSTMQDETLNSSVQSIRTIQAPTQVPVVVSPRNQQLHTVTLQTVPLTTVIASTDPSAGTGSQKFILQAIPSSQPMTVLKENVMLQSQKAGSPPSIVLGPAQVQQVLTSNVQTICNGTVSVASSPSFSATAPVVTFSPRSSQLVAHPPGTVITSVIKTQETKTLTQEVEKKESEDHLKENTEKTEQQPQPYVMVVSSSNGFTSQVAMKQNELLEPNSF
Summary of the method: as §1

[6] = biological target: T5, EHF (Homo sapiens, UniProt Q9NZC4 1-300)
T5 sequence: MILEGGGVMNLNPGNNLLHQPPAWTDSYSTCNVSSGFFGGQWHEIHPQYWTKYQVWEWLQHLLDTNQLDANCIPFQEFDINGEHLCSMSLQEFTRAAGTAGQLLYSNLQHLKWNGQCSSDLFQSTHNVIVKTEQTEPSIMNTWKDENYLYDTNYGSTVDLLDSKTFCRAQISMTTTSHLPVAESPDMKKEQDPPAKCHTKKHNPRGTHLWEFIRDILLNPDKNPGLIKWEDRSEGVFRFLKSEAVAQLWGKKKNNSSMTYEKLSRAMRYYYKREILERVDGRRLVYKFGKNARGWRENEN
Summary of the method: as §1

[7] = biological target: SPI1 (Homo sapiens, UniProt P17947 1-270)
Summary of the method: as §1

[8] = biological target: SPIB (Homo sapiens, UniProt Q01892 1-262)
Chain of SPIB (Q01892 whole entry): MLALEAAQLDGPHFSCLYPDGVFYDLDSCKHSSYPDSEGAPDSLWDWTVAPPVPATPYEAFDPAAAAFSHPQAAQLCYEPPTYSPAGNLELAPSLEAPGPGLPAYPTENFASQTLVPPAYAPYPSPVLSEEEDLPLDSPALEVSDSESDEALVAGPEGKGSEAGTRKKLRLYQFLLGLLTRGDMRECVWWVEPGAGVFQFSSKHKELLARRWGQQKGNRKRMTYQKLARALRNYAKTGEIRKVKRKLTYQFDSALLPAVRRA
Summary of the method: as §1

[9] = biological target: T6, ELK3 (Homo sapiens, UniProt P41970 1-407)
T6 sequence: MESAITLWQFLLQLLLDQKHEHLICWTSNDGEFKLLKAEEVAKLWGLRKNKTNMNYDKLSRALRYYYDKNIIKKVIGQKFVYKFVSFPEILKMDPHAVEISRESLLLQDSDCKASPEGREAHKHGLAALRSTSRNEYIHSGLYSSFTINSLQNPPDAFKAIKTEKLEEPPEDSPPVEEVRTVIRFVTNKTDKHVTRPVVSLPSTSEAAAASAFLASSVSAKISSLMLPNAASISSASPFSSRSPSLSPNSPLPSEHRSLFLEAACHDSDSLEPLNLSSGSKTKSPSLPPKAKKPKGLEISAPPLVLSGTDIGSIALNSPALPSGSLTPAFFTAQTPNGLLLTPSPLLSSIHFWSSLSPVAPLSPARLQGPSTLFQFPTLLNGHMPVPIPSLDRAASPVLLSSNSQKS
Summary of the method: as §1

[10] = biological target: T7, FEV (Homo sapiens, UniProt Q99581 1-238)
T7 sequence: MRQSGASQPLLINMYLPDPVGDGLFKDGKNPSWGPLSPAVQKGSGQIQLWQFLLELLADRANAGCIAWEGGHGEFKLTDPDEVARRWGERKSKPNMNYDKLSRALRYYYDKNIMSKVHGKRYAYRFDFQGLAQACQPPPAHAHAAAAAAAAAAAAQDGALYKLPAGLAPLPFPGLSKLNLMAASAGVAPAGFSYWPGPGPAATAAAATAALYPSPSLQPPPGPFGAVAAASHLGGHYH
Summary of the method: as §1

[11] = biological target: ETV5 (Homo sapiens, UniProt P41161 1-510)
Chain of ETV5 (P41161 whole entry): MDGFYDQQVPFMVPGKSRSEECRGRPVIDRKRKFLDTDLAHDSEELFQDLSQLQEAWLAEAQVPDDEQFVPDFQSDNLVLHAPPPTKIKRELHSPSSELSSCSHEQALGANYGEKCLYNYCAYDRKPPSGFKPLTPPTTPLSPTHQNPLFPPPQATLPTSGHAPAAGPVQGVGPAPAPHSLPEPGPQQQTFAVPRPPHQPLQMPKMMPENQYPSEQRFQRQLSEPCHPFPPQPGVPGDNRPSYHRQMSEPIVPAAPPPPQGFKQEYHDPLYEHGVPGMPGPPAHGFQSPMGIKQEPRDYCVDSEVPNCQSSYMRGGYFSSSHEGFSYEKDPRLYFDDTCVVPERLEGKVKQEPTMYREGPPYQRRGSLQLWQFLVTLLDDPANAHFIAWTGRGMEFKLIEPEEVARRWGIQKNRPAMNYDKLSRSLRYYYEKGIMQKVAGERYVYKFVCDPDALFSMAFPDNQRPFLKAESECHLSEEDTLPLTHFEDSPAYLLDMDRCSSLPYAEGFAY
Summary of the method: as §1

[12] = biological target: T8, SPIC (Homo sapiens, UniProt Q8N5J4 1-248)
T8 sequence: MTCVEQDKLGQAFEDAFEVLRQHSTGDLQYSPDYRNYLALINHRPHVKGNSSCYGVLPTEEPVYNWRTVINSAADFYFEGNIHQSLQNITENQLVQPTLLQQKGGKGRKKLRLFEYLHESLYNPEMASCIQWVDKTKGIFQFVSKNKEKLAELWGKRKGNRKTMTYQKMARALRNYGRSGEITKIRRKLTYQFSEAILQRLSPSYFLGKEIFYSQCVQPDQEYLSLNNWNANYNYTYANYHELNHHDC
Summary of the method: as §1

[13] = biological target: ELF4 (Homo sapiens, UniProt Q99607 1-663)
Chain of ELF4 (Q99607 whole entry): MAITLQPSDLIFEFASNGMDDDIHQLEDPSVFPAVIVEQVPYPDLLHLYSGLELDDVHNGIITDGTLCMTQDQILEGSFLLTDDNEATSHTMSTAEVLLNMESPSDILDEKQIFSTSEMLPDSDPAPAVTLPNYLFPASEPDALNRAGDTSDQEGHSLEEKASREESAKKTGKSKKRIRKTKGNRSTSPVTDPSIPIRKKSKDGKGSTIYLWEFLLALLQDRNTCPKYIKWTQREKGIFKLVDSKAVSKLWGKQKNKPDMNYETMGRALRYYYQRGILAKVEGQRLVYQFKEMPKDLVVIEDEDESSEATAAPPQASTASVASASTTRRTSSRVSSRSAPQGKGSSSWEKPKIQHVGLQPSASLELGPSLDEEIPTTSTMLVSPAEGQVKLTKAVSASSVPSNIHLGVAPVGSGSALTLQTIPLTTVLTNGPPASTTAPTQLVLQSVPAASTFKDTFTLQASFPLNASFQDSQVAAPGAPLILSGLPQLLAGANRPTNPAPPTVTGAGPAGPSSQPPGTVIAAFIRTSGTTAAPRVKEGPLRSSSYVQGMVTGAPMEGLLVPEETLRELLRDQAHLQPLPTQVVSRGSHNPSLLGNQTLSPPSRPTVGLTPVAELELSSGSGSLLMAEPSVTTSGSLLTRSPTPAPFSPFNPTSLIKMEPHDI
Summary of the method: as §1

[14] = biological target: T9, ELK4 (Homo sapiens, UniProt P28324-2 1-405)
T9 sequence: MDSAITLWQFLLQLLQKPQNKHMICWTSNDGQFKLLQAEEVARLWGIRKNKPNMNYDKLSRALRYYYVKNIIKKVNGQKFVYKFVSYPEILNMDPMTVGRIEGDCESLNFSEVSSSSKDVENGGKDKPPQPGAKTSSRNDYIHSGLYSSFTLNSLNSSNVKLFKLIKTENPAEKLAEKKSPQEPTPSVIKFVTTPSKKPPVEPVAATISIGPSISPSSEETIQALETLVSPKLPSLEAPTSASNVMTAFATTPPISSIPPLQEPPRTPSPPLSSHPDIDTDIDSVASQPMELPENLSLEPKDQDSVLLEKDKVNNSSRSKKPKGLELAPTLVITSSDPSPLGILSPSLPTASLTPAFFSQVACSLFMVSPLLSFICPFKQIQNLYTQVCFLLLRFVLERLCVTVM
Summary of the method: as §1

[15] = biological target: T10, ETV2 (Homo sapiens, UniProt O00321 1-342)
T10 sequence: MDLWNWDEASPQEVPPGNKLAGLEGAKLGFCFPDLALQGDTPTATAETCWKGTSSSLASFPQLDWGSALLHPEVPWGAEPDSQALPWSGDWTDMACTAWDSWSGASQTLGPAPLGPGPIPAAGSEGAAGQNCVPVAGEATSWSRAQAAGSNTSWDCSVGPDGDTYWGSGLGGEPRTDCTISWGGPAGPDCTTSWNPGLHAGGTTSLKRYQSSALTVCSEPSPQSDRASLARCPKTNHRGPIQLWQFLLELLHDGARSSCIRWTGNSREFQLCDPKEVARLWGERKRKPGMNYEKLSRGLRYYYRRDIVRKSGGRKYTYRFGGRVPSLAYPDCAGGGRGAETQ
Summary of the method: as §1

[16] = biological target: T11, ELF3 (Homo sapiens, UniProt P78545 1-371)
T11 sequence: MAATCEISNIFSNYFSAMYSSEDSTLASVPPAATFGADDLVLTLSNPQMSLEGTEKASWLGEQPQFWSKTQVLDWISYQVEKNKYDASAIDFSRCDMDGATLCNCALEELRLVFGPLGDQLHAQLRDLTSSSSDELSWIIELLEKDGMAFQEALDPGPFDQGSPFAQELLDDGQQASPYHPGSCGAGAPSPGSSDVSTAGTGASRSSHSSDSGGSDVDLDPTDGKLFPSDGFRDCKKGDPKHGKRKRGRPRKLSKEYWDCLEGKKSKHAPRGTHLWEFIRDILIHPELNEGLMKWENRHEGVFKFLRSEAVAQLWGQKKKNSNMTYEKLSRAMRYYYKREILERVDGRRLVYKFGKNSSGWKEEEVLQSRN
Summary of the method: as §1

[17] = biological target: ETV1 (Homo sapiens, UniProt P50549 1-477)
Chain of ETV1 (P50549 whole entry): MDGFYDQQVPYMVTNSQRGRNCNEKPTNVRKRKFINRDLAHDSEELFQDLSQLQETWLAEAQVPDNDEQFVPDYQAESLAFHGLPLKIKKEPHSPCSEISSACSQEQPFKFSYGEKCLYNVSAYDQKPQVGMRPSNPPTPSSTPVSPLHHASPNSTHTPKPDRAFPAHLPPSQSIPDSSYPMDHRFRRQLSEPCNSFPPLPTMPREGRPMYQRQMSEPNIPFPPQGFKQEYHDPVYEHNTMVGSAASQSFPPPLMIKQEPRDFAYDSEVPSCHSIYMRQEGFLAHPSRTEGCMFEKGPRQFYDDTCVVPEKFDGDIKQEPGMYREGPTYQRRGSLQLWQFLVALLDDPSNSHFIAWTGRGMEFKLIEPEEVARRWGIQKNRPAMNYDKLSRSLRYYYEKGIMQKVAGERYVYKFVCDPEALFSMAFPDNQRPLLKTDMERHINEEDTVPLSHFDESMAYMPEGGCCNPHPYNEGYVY
Summary of the method: as §1

Sequence | binding signal [1] | binding signal [2] | binding signal [3] | binding signal [4] | binding signal [5] | binding signal [6] | binding signal [7] | binding signal [8] | binding signal [9] | binding signal [10] | binding signal [11] | binding signal [12] | binding signal [13] | binding signal [14] | binding signal [15] | binding signal [16] | binding signal [17]
CCGGTT | 1.88 fold enrichment (6-mer frequency, TF over GST control) | 2.1 fold enrichment (6-mer frequency, TF over GST control) | 1.89 fold enrichment (6-mer frequency, TF over GST control) | 2.2 fold enrichment (6-mer frequency, TF over GST control) | 1.96 fold enrichment (6-mer frequency, TF over GST control) | 1.97 fold enrichment (6-mer frequency, TF over GST control) | 2.11 fold enrichment (6-mer frequency, TF over GST control) | 1.97 fold enrichment (6-mer frequency, TF over GST control) | 2.26 fold enrichment (6-mer frequency, TF over GST control) | 2.7 fold enrichment (6-mer frequency, TF over GST control) | 2.15 fold enrichment (6-mer frequency, TF over GST control) | 1.68 fold enrichment (6-mer frequency, TF over GST control) | 1.83 fold enrichment (6-mer frequency, TF over GST control) | 1.87 fold enrichment (6-mer frequency, TF over GST control) | 2.08 fold enrichment (6-mer frequency, TF over GST control) | 2.09 fold enrichment (6-mer frequency, TF over GST control) | 2.04 fold enrichment (6-mer frequency, TF over GST control)
ACAACC | 1.25 fold enrichment (6-mer frequency, TF over GST control) | 1.28 fold enrichment (6-mer frequency, TF over GST control) | 1.21 fold enrichment (6-mer frequency, TF over GST control) | 1.22 fold enrichment (6-mer frequency, TF over GST control) | 1.16 fold enrichment (6-mer frequency, TF over GST control) | 1.29 fold enrichment (6-mer frequency, TF over GST control) | 1.2 fold enrichment (6-mer frequency, TF over GST control) | 1.28 fold enrichment (6-mer frequency, TF over GST control) | 1.28 fold enrichment (6-mer frequency, TF over GST control) | 1.34 fold enrichment (6-mer frequency, TF over GST control) | 1.27 fold enrichment (6-mer frequency, TF over GST control) | 1.19 fold enrichment (6-mer frequency, TF over GST control) | 1.19 fold enrichment (6-mer frequency, TF over GST control) | 1.19 fold enrichment (6-mer frequency, TF over GST control) | 1.26 fold enrichment (6-mer frequency, TF over GST control) | 1.26 fold enrichment (6-mer frequency, TF over GST control) | 1.23 fold enrichment (6-mer frequency, TF over GST control)

Source: PMC7862700, “An all-to-all approach to the identification of sequence-specific readers for epigenetic DNA modifications on cytosine”
